# CYP2C19 inhib = inhibitors of human CYP2C19; inhibition, % at 5 µM; P33261; 96,000 tested, 21% active; CYP2C19 Supersomes, luciferin-H EGE luminescence, 30 min; AID 778;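 active means CYP2C19 inhibition above a set limit at 5 µM in the primary screen, cut at about 50% in these data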;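 further: plate controls were negative control wells for no effect and 2.5 mM tranylcypromine positive control for full effect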
# Target sequence (P33261 whole entry, looked up): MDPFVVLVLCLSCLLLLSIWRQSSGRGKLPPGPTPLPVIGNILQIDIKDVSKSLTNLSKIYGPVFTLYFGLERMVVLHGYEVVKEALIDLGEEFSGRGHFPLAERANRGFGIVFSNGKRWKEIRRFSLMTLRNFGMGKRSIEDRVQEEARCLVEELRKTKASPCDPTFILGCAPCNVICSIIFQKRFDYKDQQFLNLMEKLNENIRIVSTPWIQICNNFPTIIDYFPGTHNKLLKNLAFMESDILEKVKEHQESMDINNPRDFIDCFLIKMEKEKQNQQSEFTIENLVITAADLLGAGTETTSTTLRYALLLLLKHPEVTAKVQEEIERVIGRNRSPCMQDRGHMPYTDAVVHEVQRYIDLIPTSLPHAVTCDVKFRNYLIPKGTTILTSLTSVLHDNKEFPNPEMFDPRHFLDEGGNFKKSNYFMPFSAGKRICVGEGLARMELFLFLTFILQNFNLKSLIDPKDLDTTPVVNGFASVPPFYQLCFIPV
# CYP2C9 inhib = blocks human cytochrome P450 2C9. P11712. CYP2C9 Supersomes, luciferin-H conversion, luminescence. inhibition, % at 5 µM. 96,000 tested, 20% active. AID 777;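 active means blocking of liver enzyme CYP2C9 beyond about 50% at 5 µM, limit read from the data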
# PostGolgi yeast = growth inhibition of a yeast mutant, post-Golgi transport screen; post-Golgi transport phenotypic cell assay; inhibition, % at 10 µM; 98,000 tested, 0.9% active;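 further: yeast cells grown in 1536-well plates; yeast grown about 18 h at 30C before absorbance read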
# CYP2C19 act = increases human CYP2C19 enzyme activity; 96,000 tested, under 10 active; activation factor at 5 µM; recombinant CYP2C19, luciferin-H EGE luminescence; active compounds read high; 0 = fully inhibited enzyme, 1 = untreated enzyme; AID 1025; P33261;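 active means activation factor of at least 2 at 5 µM in the primary screen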;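 further: 0 = wells with 2.5 mM tranylcypromine and 1 = vehicle-only wells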
# PostGolgi ctrl = inhibits growth of the yeast control strain | 98,000 tested, 5% active | efflux-deficient yeast background strain, growth absorbance A615, 16 h | inhibition, % at 10 µM
# CYP2C9 act = CYP2C9 (human) activation | P11712 | recombinant CYP2C9, luciferin-H conversion, luminescence; active compounds read high; factor 1 = untreated enzyme, 0 = blocked | activation factor at 5 µM | 96,000 tested, 1.4% active;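 active means activation factor of 2 or more for CYP2C9 at a 5 µM dose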;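 further: 0 = sulfaphenazole-blocked wells and 1 = vehicle-only wells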
# * marks the source's active call; other numbers are inactive results; nt = no result shown. Hits are enriched below; roughly 32% of the tested compounds scored in any of these assays. Unless noted, no stated cut-off is given here; in the data, active means inhibition above about 30%; inactive means the rest.
SMILES,CYP2C19 inhib,CYP2C9 inhib,PostGolgi yeast,CYP2C19 act,PostGolgi ctrl,CYP2C9 act
CC(=O)c1ccc(NC(=O)c2cccs2)cc1,23,32,-5,0.8,2,0.7
CCCCCC(=O)Nc1nc(C)c(-c2csc(Nc3ccccc3OC)n2)s1,8,46,3,0.9,4,0.5
COc1cc(C2C(C(=O)c3ccco3)=C(O)C(=O)N2CCc2ccccc2)ccc1O (centres undefined),7,54*,8,0.9,28,0.5
OC1(c2ccccc2F)CCN(Cc2nnc(-c3ccccc3)o2)CC1,16,37,-18,0.8,5,0.6
O=C(NCc1ccc2c(c1)OCO2)c1c(F)c(F)c(F)c(F)c1F,81*,28,4,0.2,-2,0.7
O=c1[nH]c(/C(=N\O)c2ccccc2)no1,23,8,-7,0.8,-1,0.9
COc1cccc(NC(=O)COC(=O)c2nc3nccc(C)n3n2)c1,10,-14,3,0.9,7,1.1
CCn1c(SCC(=O)Nc2nonc2C)nnc1-c1ccoc1C,33,9,-2,0.7,13,0.9
CC1(C)Cc2ccccc2-c2nnc(SCC(=O)Nc3nc4ccccc4s3)n21,9,7,6,0.9,7,0.9
COc1ccccc1NC(=O)Cc1noc(CN(C)Cc2cccs2)n1,78*,34,-2,0.2,4,0.7
CC(=O)Nc1nc2ccccc2n1CCOc1ccccc1Cl,60*,13,-2,0.4,9,0.9
CCOc1ccc(NS(=O)(=O)c2ccc(NS(C)(=O)=O)cc2)cc1,24,64*,13,0.8,16,0.4
CCOC(=O)C1=C(C)C(c2ccccc2)NC(=S)N1 (centres undefined),63*,24,-7,0.4,0,0.8
C=CCn1c(SCC(=O)NCc2ccc3c(c2)OCO3)nnc1C1CCCCC1,53*,58*,-4,0.5,4,0.4
Cc1cc2c(c(=O)n1Cc1ccco1)C(c1cccnc1)C(C#N)=C(N)O2 (centres undefined),14,66*,-3,0.9,1,0.3
O=C(COc1ccccc1)N1CCN(c2ncnc3c2cnn3-c2ccccc2)CC1,80*,71*,9,0.2,7,0.3
O=c1c2c3c(sc2nc2sc(CN4CCOCC4)cn12)CCCC3,3,20,0,1,3,0.8
O=C(NCCCn1ccnc1)c1sc2cccc(F)c2c1Cl,96*,91*,-1,0,0,0.1
COC(=O)CCC(=O)Nc1sc2c(c1C#N)CCCC2,15,14,14,0.8,-3,0.9
COc1ccc(S(=O)(=O)Nc2cc(Cl)ccc2OC)cc1,99*,38,9,0,22,0.6
Cn1c(NC(=O)c2cc(Br)ccc2Cl)cc(=O)n(C)c1=O,59*,29,3,0.4,12,0.7
O=c1oc(-c2cccs2)nc2c1cnn2-c1ccccc1,-15,7,2,1.1,1,0.9
CCc1ccc2oc(=O)cc(CN3CCOCC3)c2c1,65*,29,1,0.4,28,0.7
O=C(c1ccccc1)c1ccc2nc(-c3ccc(NC(=O)c4ccccc4Br)cc3)[nH]c2c1,nt,nt,-2,nt,-4,nt
COc1ccc(N2CCN(C(=O)C3CCC(Cn4c(=S)[nH]c5ccccc5c4=O)CC3)CC2)cc1 (centres undefined),83*,81*,7,0.2,23,0.2
SMILES,CYP2C19 inhib,CYP2C9 inhib,PostGolgi yeast,CYP2C19 act,PostGolgi ctrl,CYP2C9 act
C=CCNc1nc(-c2ccc(O)c(C(N)=O)c2)cs1,75*,11,6,0.3,1,0.9
COc1cc(NC(=O)c2ccco2)ccc1NC(=O)C(C)C,-13,-2,3,1.1,20,1
Cc1cc(C(=O)Nc2ccc(S(=O)(=O)Nc3nccs3)cc2)c(C)o1,-12,26,-2,1.1,-1,0.7
COc1ccc(Cl)cc1S(=O)(=O)N1CCN(c2ccc(F)cc2)CC1,98*,-220,-9,0,23,3.2*
c1ccc2c(c1)ncn2CCCOc1ccc2c(c1)CCC2,40,39,-1,0.6,34*,0.6
C=CCOc1c(Br)cc(CNn2nnnc2N)cc1OC,70*,32,8,0.3,10,0.7
COc1cc(OC)c(NC(=O)CCc2ccccc2)cc1Cl,84*,-54,-4,0.2,3,1.5
CCOc1ccc(N(CC(=O)Nc2ccc(F)c(F)c2)S(=O)(=O)c2c(C)noc2C)cc1,-6,8,-12,1.1,3,0.9
Cc1ccc(CNC(=O)CSc2nc(N3CCCCC3)nc(N3CCCCC3)n2)cc1,71*,11,-6,0.3,46*,0.9
Cc1ncsc1CCSc1n[nH]c(=O)n1-c1ccccc1,40,2,9,0.6,1,1
C=C(C)CN1C(=O)c2ccccc2C1=O,18,3,2,0.8,5,1
O=C(c1ccc2snnc2c1)N1CCCC1,28,10,5,0.7,0,0.9
Cc1cc(-c2csc(N)n2)c(C)n1CCc1ccccc1,84*,66*,-4,0.2,4,0.3
C=CCn1c(N)c(C(=O)NCC2CCCO2)sc1=S (centres undefined),-14,-18,-3,1.1,32*,1.2
CC1CCN(S(=O)(=O)c2ccc(NC(=O)Cc3cccs3)cc2)CC1,22,38,-1,0.8,29,0.6
CCS(=O)(=O)N1CCC(C(=O)N2CCOCC2)CC1,36,7,-5,0.6,3,0.9
O=C(Cc1ccccc1)Nc1ccc(N2CCCC2)cc1,24,14,-6,0.8,6,0.9
O=C(NCc1cccc(Cl)c1)c1ccco1,57*,14,26,0.4,-1,0.9
O=C(c1oc(=O)c2ccccc2c1-c1ccccc1)N1CCN(C2CCCCC2)CC1,99*,70*,3,0,26,0.3
COc1cccc(C(=O)Nc2cc(=O)n(C)c(=O)n2C)c1OC,4,4,-1,1,-3,1
O=c1[nH]cnc2c1C(c1ccccc1[N+](=O)[O-])c1c(nc[nH]c1=O)O2,-15,13,5,1.1,9,0.9
COc1cccc(N2CCN(C(=O)CN(c3ccc(C)cc3)S(=O)(=O)c3c(C)n[nH]c3C)CC2)c1,58*,81*,13,0.4,0,0.2
COc1ccccc1-c1cc(C(=O)N/N=C/c2cccs2)c2ccccc2n1,80*,96*,4,0.2,33*,0
CC(C)C(=O)NC(C)C(c1cccs1)N1CCN(C)CC1 (centres undefined),0,0,5,1,2,1
COc1cc(OC)cc(C(=O)Nn2cc(C(=O)N3CCN(C)CC3)c3ccccc3c2=O)c1,11,58*,22,0.9,26,0.4

# Screens: PubChem, several laboratories
